The test system of assay [1] is thyroid hormone receptor (rat, GH3 cells). Briefly: qHTS assay to identify small molecule agonists of the thyroid receptor (TR) signaling pathway (AID 743066; calls by dose curve). On the technique in general: Quantitative high-throughput screening tests each substance at several concentrations.
Assay [2] has as its target Estrogen receptor (Homo sapiens) (UniProt P03372). Put plainly: qHTS assay to identify small molecule antagonists of the estrogen receptor alpha (ER-alpha) signaling pathway (AID 743069; active = well fitted curve in the direction sought with a large enough effect in the signal ratio in the repeat runs, not every such curve was filed as active; the % refers to the signal ratio). The essentials:
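HEK293 cells stably carrying an ER-alpha-UAS-bla beta-lactamase reporter were pre-cultured overnight in 2% charcoal-stripped FBS medium. Test compounds in DMSO were added together with 17beta-estradiol for 18 hr at 37C. Read-out was fluorescence after 2 hr with LiveBLAzer B/G FRET substrate at room temperature.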

Assay [3] can be described thus: qHTS assay to identify small molecule antagonists of the estrogen receptor alpha (ER-alpha) signaling pathway - cell viability counter screen (AID 743074; calls by dose curve; note: nearly all actives have a fitted effect of over 45% in size).
Assay [4] has as its target Estrogen receptor (Homo sapiens) (UniProt P03372). Briefly: qHTS assay to identify small molecule agonists of the estrogen receptor alpha (ER-alpha) signaling pathway (AID 743075; calls by dose curve).
Assay [5] has the same target. Put plainly: qHTS assay to identify small molecule agonists of the estrogen receptor alpha (ER-alpha) signaling pathway using the BG1 cell line (AID 743079). Note: nearly all actives have a fitted effect of over 20% in size. Note: potency is the fitted concentration of half-maximal effect.
The nature of assay [6]: qHTS assay to identify small molecule antagonists of the estrogen receptor alpha (ER-alpha) signaling pathway using the BG1 cell line (AID 743080; calls by dose curve;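 note: BG1 cells stimulated with 17beta-estradiol alongside compound; nearly all actives have a fitted effect of over 25% in size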; note: potency is the fitted concentration of half-maximal effect). A digest of the protocol: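 Quantitative HTS on the Tox21 10K library: BG1 cells with endogenous ER-alpha and ERE-luciferase reporter, 17beta-estradiol stimulation, 21.5 h compound exposure, luminescence endpoint with parallel fluorescence cytotoxicity counter-read.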

A short description of assay [7]: qHTS assay to identify small molecule antagonists of the estrogen receptor alpha (ER-alpha) signaling pathway using the BG1 cell line - cell viability counter screen (AID 743081).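 Note: compound given together with 17beta-estradiol as the ER stimulus; series mostly up to about 70 µM; nearly all actives have a fitted effect of over 45% in size.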
In assay [8] the target is Aromatase (Homo sapiens) (UniProt P11511). Briefly: qHTS assay to identify aromatase inhibitors (AID 743083). Note: nearly all actives have a fitted effect of over 55% in size. Note: potency is the fitted concentration of half-maximal effect.
A short description of assay [9]: qHTS assay to identify aromatase inhibitors - cell viability counter screen (AID 743084).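 Note: cells stimulated with testosterone during compound exposure; nearly all actives have a fitted effect of over 55% in size.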 Note: potency is the fitted concentration of half-maximal effect.
Assay [10] in a line: qHTS assay to identify small molecule antagonists of the thyroid receptor (TR) signaling pathway (AID 743065). Note: nearly all actives have a fitted effect of over 55% in size. Note: potency is the fitted concentration of half-maximal effect. A digest of the protocol: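 GH3.TRE-Luc rat pituitary cells carrying two TR response elements driving luciferase were plated for 4 h, given compound plus 1 nM T3 (final), and incubated 23.5 h at 37 C. ONE-Glo luminescence measured reporter inhibition; CellTiter-Fluor fluorescence tracked cytotoxicity.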

The text below walks through data of PubChem BioAssay (Tox21).

Structures are written as SMILES. Records with an inconclusive call do not appear. The source made the active and inactive calls. Unless noted, calls come from the whole dose curve; as a rule, active = well fitted curve in the direction sought with a large enough effect in the repeat runs; inconclusive = weak or mixed curves; inactive = no such curve, though single readings can be large; an effect the other way counts as inactive or inconclusive.

Chain of Estrogen receptor (Homo sapiens) (P03372 whole entry, looked up): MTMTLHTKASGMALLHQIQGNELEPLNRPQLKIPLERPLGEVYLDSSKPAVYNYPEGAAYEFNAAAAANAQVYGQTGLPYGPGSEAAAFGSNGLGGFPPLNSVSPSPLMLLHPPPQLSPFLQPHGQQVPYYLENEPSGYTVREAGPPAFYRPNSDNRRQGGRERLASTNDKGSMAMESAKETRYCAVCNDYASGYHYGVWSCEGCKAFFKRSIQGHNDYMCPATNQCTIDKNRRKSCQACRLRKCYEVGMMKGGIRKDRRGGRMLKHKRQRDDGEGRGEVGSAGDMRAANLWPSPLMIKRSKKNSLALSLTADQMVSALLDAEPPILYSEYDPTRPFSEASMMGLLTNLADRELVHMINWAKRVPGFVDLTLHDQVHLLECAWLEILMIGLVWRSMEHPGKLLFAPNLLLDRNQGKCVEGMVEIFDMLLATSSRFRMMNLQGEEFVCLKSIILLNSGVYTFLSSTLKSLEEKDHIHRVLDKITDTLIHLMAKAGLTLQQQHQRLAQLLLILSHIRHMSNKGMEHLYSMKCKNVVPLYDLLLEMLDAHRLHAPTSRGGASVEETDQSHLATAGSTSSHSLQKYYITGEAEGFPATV
Chain of Aromatase (Homo sapiens) (P11511 whole entry, looked up): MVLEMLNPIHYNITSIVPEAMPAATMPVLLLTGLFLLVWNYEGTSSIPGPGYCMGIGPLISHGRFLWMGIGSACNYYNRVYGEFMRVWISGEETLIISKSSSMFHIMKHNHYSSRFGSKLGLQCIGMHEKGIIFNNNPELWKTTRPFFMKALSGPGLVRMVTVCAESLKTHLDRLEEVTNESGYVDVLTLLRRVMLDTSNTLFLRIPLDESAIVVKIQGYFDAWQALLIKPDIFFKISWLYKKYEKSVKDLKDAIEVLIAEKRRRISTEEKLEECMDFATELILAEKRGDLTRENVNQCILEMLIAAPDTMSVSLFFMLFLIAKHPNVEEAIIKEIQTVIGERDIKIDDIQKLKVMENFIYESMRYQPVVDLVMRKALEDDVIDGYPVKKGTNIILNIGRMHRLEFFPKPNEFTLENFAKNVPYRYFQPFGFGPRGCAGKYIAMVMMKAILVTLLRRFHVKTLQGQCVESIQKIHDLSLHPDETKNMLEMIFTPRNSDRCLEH

`O=P(c1ccccc1)(c1ccccc1)c1ccccc1`: the call in assay [1] and in [3] was inactive. The Potency result in assay [2], in assay [4], in assay [5], in assay [6], in assay [7] and in assay [8] was “inactive” throughout. Also, in assay [9], the Potency result is “inactive”.

In the case of `Nc1ccc(F)cc1F`, the Potency result in assay [2], in assay [4], in [5], in [6], in assay [7] and in assay [8] was “inactive” each time. Besides, the Potency entry in [9] is “inactive”. For the same compound, the result in [3] was inactive.

On to `CCCCCCC/C=C/C=O`, for which the outcome in [1] and in assay [3] was inactive. Moreover, the Potency result in assay [4], in assay [5], in [6], in assay [7], in [8] and in [9] was “inactive” each time.

Regarding `C(/C=C/C=C/Nc1ccccc1)=Nc1ccccc1`, the Potency result in [2], in assay [4], in [5], in assay [6], in assay [7] and in assay [8] was “inactive” throughout. In assay [9], the Potency result is “inactive”. For the same compound, the compound was classed as inactive in assay [3].

Take `NC(=O)c1cc[n+](CC2=C(C(=O)[O-])N3C(=O)[C@@H](NC(=O)Cc4cccs4)[C@H]3SC2)cc1`: the Potency result in assay [2], in [4], in assay [5], in assay [6], in assay [7] and in [8] was “inactive” throughout. In addition, in assay [9], the Potency entry is “inactive”. Besides, the result in [3] was inactive.

For `CO[C@@H]1COCC[C@@H]1N[C@@H]1CC[C@@](C(=O)N2CCc3ncc(C(F)(F)F)cc3C2)(C(C)C)C1`, in assay [3], the compound was classed as inactive. The Potency entry in [7], in [8] and in assay [9] was “inactive” throughout.

`CCCc1ccc(OC)cc1`: the Potency result in assay [2], in assay [4], in [6], in assay [7], in [8] and in assay [9] was “inactive” each time. The result in assay [3] was inactive.

In the case of `Cc1ccc2c(Cl)cc(Cl)c(O)c2n1`, the Potency in [10] is 1.68 µM (active); in assay [6], 9.44 µM (active); in assay [8] it was 13.3 µM (active); in assay [9], 23.7 µM (active).

Turning to `CCc1ccc(C(=O)C(C)CN2CCCCC2)cc1` (stereo unspecified), the result in [1] and in assay [3] was inactive. The Potency entry in assay [7], in assay [8] and in assay [9] was “inactive” in each case.

For `CC(C)(C)NCC(O)COc1ccc(NC(=O)NC2CCCCC2)cc1` (stereo unspecified), the compound was called inactive in assay [1] and in [3]. Also, the Potency entry in assay [2], in assay [4], in assay [7], in assay [8] and in [9] was “inactive” each time.

Regarding `Nc1ncnc2c1ncn2[C@@H]1O[C@H](CO)[C@@H](O)[C@H]1O`, the Potency entry in assay [2], in assay [4], in assay [5], in assay [6], in assay [7] and in assay [8] was “inactive” throughout. The Potency result in [9] was “inactive”. In addition, the call in [3] was inactive.

Regarding `C/C(=C\C(C)CC(C)CC(C)C)C1CC(=O)OC1=O` (stereo unspecified), the compound was classed as inactive in assay [1] and in assay [3]. Moreover, the Potency result in assay [4], in assay [5], in [6], in assay [7] and in [8] was “inactive” throughout.

For `O=C(O)c1cccnc1Nc1cccc(C(F)(F)F)c1`, the compound was called inactive in assay [1] and in assay [3]. In addition, the Potency result in assay [4], in [5], in [6], in [7], in [8] and in [9] was “inactive” in each case.

As for `CC(O)CN` (stereo unspecified), the Potency entry in [2], in assay [4], in assay [5], in [6], in assay [7] and in [8] was “inactive” throughout. Besides, the Potency result in assay [9] was “inactive”. Moreover, the compound was called inactive in assay [3].

Turning to `N#C[C@@H]1CC(F)(F)CN1C(=O)CNC1CC2CCC(C1)N2c1ncccn1` (stereo partly specified), the Potency result in assay [2], in assay [4], in assay [5], in assay [7], in [8] and in [9] was “inactive” in each case. Besides, the compound was called inactive in assay [3].

Take `Clc1cc(Cl)c2c(c1)N=C1CCCCCN1C2`: the call in assay [1] and in assay [3] was inactive. In addition, the Potency entry in [4], in [7], in assay [8] and in [9] was “inactive” throughout. Also, the Potency in [5] was 23.7 µM (active).

In the case of `CC(=O)CC/C=C(\C)CC/C=C(\C)CC/C=C(\C)CCC=C(C)C`, the result in assay [1] and in [3] was inactive. Further, the Potency entry in assay [7], in assay [8] and in assay [9] was “inactive” in each case.

In the case of `CCOC(C)OCC`, the call in [3] was inactive. Besides, the Potency result in assay [7], in assay [8] and in [9] was “inactive” each time.

As for `CCCCCCCCCC(C)C=O` (stereo unspecified), the compound was called inactive in assay [1] and in assay [3]. In addition, the Potency result in [7], in assay [8] and in assay [9] was “inactive” throughout.

As for `COC(=O)Cc1cccc2ccccc12`, the Potency entry in [2], in assay [4], in [5], in assay [6], in assay [7] and in assay [8] was “inactive” each time. The Potency result in [9] was “inactive”. Besides, in [3], the compound was classed as inactive.

As to `CC(Cc1ccccc1)(NC(=O)CN)c1ccccc1` (stereo unspecified), the call in [1] and in assay [3] was inactive. Besides, the Potency entry in assay [2], in assay [4], in [5], in assay [6], in assay [7] and in assay [8] was “inactive” throughout. Besides, the Potency entry in assay [9] was “inactive”.

On to `CO[C@@H]1[C@@H](O[C@@H]2O[C@H](C)[C@@H](O[C@H]3C[C@@](C)(O)[C@@H](O)[C@H](C)O3)[C@H](N(C)C)[C@H]2O)[C@@H](CC=O)C[C@@H](C)[C@@H](O[C@@H]2CC[C@H](N(C)C)[C@@H](C)O2)/C=C/C=C/C[C@@H](C)OC(=O)C[C@H]1OC(C)=O`, for which the Potency entry in [2], in assay [4], in assay [5], in [6], in assay [8] and in assay [9] was “inactive” throughout.

For `COc1ccc(/C=C/S(=O)(=O)NC(=O)c2ccc(C)cc2Cl)cc1`, the Potency entry in [7], in assay [8] and in assay [9] was “inactive” each time.

As to `Clc1cccc(C(c2ccc3nc[nH]c3c2)n2ccnc2)c1` (stereo unspecified), the compound was called inactive in assay [1]. Moreover, the Potency result in assay [2], in [4], in assay [7] and in assay [9] was “inactive” throughout. In addition, in [6], the Potency is 11.9 µM (active).

With `CCCc1nc(C)c2c(=O)[nH]c(-c3cc(S(=O)(=O)N4CCN(CC)CC4)ccc3OCC)nn12`, the compound was called inactive in [3]. Moreover, the Potency result in assay [7], in assay [8] and in assay [9] was “inactive” in each case.

As for `CCCCCCCCCCCCSC#N`, the outcome in assay [1] and in assay [3] was inactive. In addition, the Potency entry in [2], in assay [4], in [5], in assay [6], in assay [7] and in assay [8] was “inactive” in each case. Also, the Potency entry in assay [9] was “inactive”.

On to `C/C=C1\[C@H]2C=C(C)C[C@]1(N)c1ccc(=O)[nH]c1C2`, for which the Potency result in assay [10], in assay [7], in assay [8] and in assay [9] was “inactive” in each case. For the same compound, the result in assay [3] was inactive.

With `O=S(=O)(O)c1cc(Cl)c(Cl)cc1Cl`, the Potency entry in assay [2], in assay [4], in assay [5], in assay [6], in [7] and in assay [8] was “inactive” each time. Also, the Potency entry in assay [9] was “inactive”. In addition, the result in assay [3] was inactive.

As for `COc1cc(C)c(Cc2cnc(N)nc2N)cc1OC`, the Potency entry in [2], in [4], in assay [5], in assay [6], in assay [7] and in assay [8] was “inactive” throughout. Besides, the Potency entry in assay [9] was “inactive”. In [3], the call was inactive.

As for `COc1cc(CNC(=O)CCCC/C=C/C(C)C)ccc1O`, the compound was classed as inactive in [1] and in assay [3]. In addition, the Potency entry in assay [2], in [4], in assay [5], in assay [6], in [7] and in [9] was “inactive” throughout.

`NCCOCCOCCN`: the compound was called inactive in assay [1] and in [3]. The Potency entry in assay [7], in assay [8] and in [9] was “inactive” each time.
